Screening data (PubChem)
In the library only some 2.3% were active in any assay of this set; here they are far more common.
ANO1 activ: activators or potentiators of mouse TMEM16A chloride channel; Q8BHY3; HEK293 TMEM16A/YFP-H148Q/I152L, iodide quench fluorescence; stronger effect = lower value; B-score at 10 µM; 340,000 tested, 0.3% active;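 active means fluorescence-ratio B-score plate-corrected deviation score at least 3 library SD below zero, with starting fluorescence score within 5 deviations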;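 further: channel opened by trigger with iodide after compound preincubation; score built on the fluorescence ratio of max minus min over baseline; more negative score means more quench and so TMEM16A activation or potentiation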
CHT allo act: allosterically activates the human high affinity choline transporter | CHT-expressing cells, membrane potential dye, choline EC20; stronger effect = higher value; LV-AA mutant CHT in HEK293 cells | B-score at 10 µM | Q9GZV3 | AID 488977 | 310,000 tested, 0.49% active;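 active means initial fluorescence not abnormally high and integrated response B-score, plate-corrected, over 3 SD above library mean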
ANO1 block: mouse TMEM16A channel inhibition, primary screen; Q8BHY3; HEK293 TMEM16A/YFP iodide influx fluorescence, ionomycin; normalized B-score (activity score, 25-100; higher = stronger inhibition) at 10 µM; 310,000 tested, 1.2% active;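 active means ratio plate-corrected score three or more library SD toward inhibition, starting fluorescence score within five deviations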;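 further: score derived from kinetic fluorescence span divided by baseline fluorescence per well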
CHT inh: inhibits the human high affinity choline transporter; B-score at 10 µM; Q9GZV3; AID 488975; CHT-expressing cells, membrane potential dye, choline response; stronger effect = lower value; 310,000 tested, 0.86% active;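 active means B-score over 3 SD under the library average, and starting fluorescence ratio not unusually high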;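 further: choline stimulus applied at its EC90 after an EC20 pre-addition; B-score computed on integrated fluorescence ratio after choline addition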
CHT activ conf: human CHT activation, confirmatory screen; shares compounds with CHT allo act; CHT-expressing cells, membrane potential dye fluorescence (FDSS); % of choline EC20–EC90 response window; HEK293 expressing CHT LV-AA mutant; choline added at its EC20; activation, % at 10 µM; 2,500 tested, 91% active; AID 504833;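 active means primary screen active, with duplicate mean activation above negative control mean plus 3 SD, cut at about 11% in these data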
HEK293 MP dye: CHT activator counter-screen hit in parental HEK293 cells; shares compounds with CHT allo act; membrane potential dye fluorescence (FDSS); measured after EC20 choline addition; ratio readout change at 10 µM, hits read low; 2,500 tested, 62% active;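 active means duplicate-averaged ratio beyond 3 SD from buffer wells, up or down, though filed actives are nearly all decreases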
* hit, by the source's call; i = inactive; . = no result shown; ! = a repeat was not active.

SMILES	ANO1 activ	CHT allo act	ANO1 block	CHT inh	CHT activ conf	HEK293 MP dye
CCOc1ccc(CNc2ccc3c(c2)nc(C)n3C)cc1	i	i	i	i	.	.
O=C(COC(=O)c1cc[n+]([O-])cc1)Nc1ccc([N+](=O)[O-])cc1Cl	i	12*	i	i	62*	-79*
CCOC(=O)C(CC)(CCC(=O)OC)c1csc(Nc2ccccc2O)n1 (stereo not given)	.	i	i	i	.	.
Cc1nnc(NCCc2ccccc2)c2ccccc12	i	7.2*	i	i	39*	-49*
COc1ccc(CCn2c(SCCN3CCCCC3)nc3ccccc3c2=O)cc1OC	i	7.4*	i	i	56*	-60*
Cc1nn(-c2ccccc2)c(N)c1Sc1ccc([N+](=O)[O-])cc1	i	6.9*	i	i	36*	i
CCCCN(C(=O)c1cccc(-n2cccc2)c1)c1c(N)n(Cc2ccccc2)c(=O)[nH]c1=O	i	i	i	i	.	.
COc1ccc(-c2cc(C(F)(F)F)nc(SCC(=O)Nc3cc(C)on3)n2)cc1OC	i	i	i	i	.	.
Cc1cccc(Oc2nc(CN3CCOCC3)nc3sc4c(c23)CCCC4)c1	i	i	i	i	35*	i
C(=NN=C(NN=Cc1cccs1)NN=Cc1cccs1)c1cccs1	i	.	.	.	.	.
CCCCNC(=S)N(C)/N=C/c1c(F)c(F)c(F)c(F)c1F	i	6.5*	i	i	17*	i
Cc1cc(N2CCCN(C)CC2)nc2cc(Cl)ccc12	i	i	i	i	35*	-50*
CC(C)(C)OC(=O)[C@H]1[C@H](c2ccc([N+](=O)[O-])cc2)C2(C(=O)c3ccccc3C2=O)C2c3ccccc3C=NN21 (stereo not given in full)	i	i	i	i	37*	i
COc1cc(/C=C2/S/C(=N/S(=O)(=O)c3ccccc3)NC2=O)c([N+](=O)[O-])cc1OC	i	i	i	i	.	.
CC(C)[C@H](NC(=O)c1ccc(F)cc1)C(=O)N(C)Cc1cccs1	i	.	.	.	.	.
CCn1c(COC(=O)CNC(=O)c2ccccc2F)nc2cc(S(=O)(=O)N(C)C)ccc21	i	i	i	i	.	.
CSc1ccc(-c2sc(Nc3ccccc3)n[n+]2-c2ccccc2)cc1	i	8.2*	i	i	15*	i
COc1ccc(C(=O)Nc2ccncc2)cc1OC	i	8.2*	i	i	39*	-50*
C[N+](C)(C)CCCCCCCCCC[N+](C)(C)C	i	7.8*	i	i	43*	-52*
Cc1ccc(CN(C)C(=O)CC2C(=O)NCCN2CC2CCCCC2)cc1 (stereo not given)	i	i	i	i	.	.
CN(C1CCCCC1)S(=O)(=O)c1ccc2c(c1)c(=O)c(C(=O)NCCN1CCCC1)cn2C	i	i	i	i	40*	-37*
COc1cc(F)c(C2=CC(=O)C[C@H](c3ccc(Cl)cc3)C2)cc1F	i	.	.	.	.	.
CCN(CC)c1ccc(C(=O)NNC(=O)CCl)cc1	i	i	i	i	.	.
COc1ccccc1-n1c(-c2ccccc2)c[n+]2c1CCc1ccccc1-2	i	11*!	i	i	32*	i
CCOC(=O)N1CCN(C(=O)c2ccc(N(Cc3ccc(C)cc3)S(C)(=O)=O)cc2)CC1	i	i	i	i	.	.
SMILES	ANO1 activ	CHT allo act	ANO1 block	CHT inh	CHT activ conf	HEK293 MP dye
O=C(C1CN(C(=O)c2cc3cc(Cl)ccc3o2)c2ccccc2O1)N1CCCCC1 (stereo not given)	i	.	.	.	.	.
Cc1cccc(NC(=O)C2=C(O)c3ccccc3N(C)S2(=O)=O)c1	i	i	i	i	-2	-28*
Cc1ccc([N+](=O)[O-])cc1N	i	i	i	i	.	.
Cn1c(=O)c(=O)n(C)c2cc(N3CCOCC3)c(NS(=O)(=O)c3ccc(F)c(Cl)c3)cc21	i	6.6*	i	i	49*	-51*
Cc1ccc(Sc2ccc(CN3CCCC3)cc2[N+](=O)[O-])cc1	i	i	i	i	.	.
COc1ccc2nc(NN=C(C)c3ccccn3)cc(C)c2c1	i	.	.	.	.	.
CC(C)N(C)C(=O)c1ccc(OC2CCN(CCc3ccccc3)CC2)cc1	i	i	i	i	.	.
CNC(=S)Nc1cccc([N+](=O)[O-])c1	i	i	i	i	.	.
O=C(Nc1sc2c(c1C(=O)O)CCC2)C(=O)N1CCOCC1	i	i	i	i	.	.
Cc1nnc(N2CCC(C(=O)N3CCCCC3)CC2)c2nn(-c3ccc(Cl)cc3)c(C)c12	i	i	i	i	39*	i
Cc1cc(C[n+]2ccccc2)c2nsnc2c1	i	10*	i	i	45*	-72*
Cc1cccn2c(=O)c(/C=C(\C#N)C(=O)NC3CCS(=O)(=O)C3)c(Oc3ccccc3Cl)nc12 (stereo not given)	i	i	i	i	8	-47*
Cc1cc(C)cc(NC(=O)CSc2nnc(-c3cc(C)[nH]n3)n2N)c1	i	i	i	i	.	.
CCc1ccc(NC(=O)c2cnn(-c3ccccc3)c2C)cc1	i	i	i	i	.	.
CCOc1ccc(-n2c(-c3ccc(Br)cc3)c[n+]3c2CCCCC3)cc1	i	i	i	i	.	.
CC(C)(C)NC(=O)Cn1c(SCC(=O)NC2CC2)nc2ccccc21	i	i	i	i	.	.
O=C(OCC(=O)N(C1CCCCC1)C1CCCCC1)c1ccc(Cl)nc1	i	.	.	.	.	.
CN1CCN(S(=O)(=O)c2cccc(C(=O)N(C)Cc3cccs3)c2)CC1	i	.	.	.	.	.
COCCNc1nnc(SCC(=O)Nc2nnc(-c3ccccc3)o2)s1	i	6.6*	i	i	4	i
C=CCn1c(SCCN2CCCC2)nc2c([nH]c3ccccc32)c1=O	i	6.5*	i	i	40*	-41*
C=CCn1c(SCCN2CCCCC2)nc2c1c(=O)[nH]c(=O)n2C	i	10*	i	i	64*	-63*
COc1ccc([C@H]2/C=C\CN(C(=O)CC(C)(C)C)[C@@H](C)C(=O)N2Cc2ccc(F)cc2)cc1	i	9*	i	i	25*	i
CCOC(=O)C1(CCOc2ccccc2)CCN(Cc2cc(OC)ccc2OC)CC1	i	i	i	i	30*	i
